# Rtt109 HAT inh: inhibitors of C. albicans Rtt109/Vps75 HAT, primary screen, biochemical, ThioGlo CoA-SH fluorescence, plate reader | Histone acetyltransferase RTT109 (Candida albicans (strain SC5314 / ATCC MYA-2876)), … | purified Rtt109/Vps75, 4 h | inhibition, % at 34.9 µM | hit rate 0.16% among 330,000;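 active = inhibition of at least 50% in every replicate; inconclusive = best replicate reaches 50% inhibition but some replicates fall short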
# ALR inh: inhibitors of human ALR sulfhydryl oxidase, primary screen, biochemical, H2O2 detection, HRP-luminol luminescence, single point | FAD-linked sulfhydryl oxidase ALR (Homo sapiens), P55789 | purified ALR, DTT oxidation | inhibition, % (concentration not given with the values) | hit rate 3.8% among 290,000 | AID 485317, 2010;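 active = mean replicate inhibition above about 79%, with every replicate also reaching it, limit read from the data; inconclusive = only one of the two criteria met; inactive = mean below limit and not every replicate reaching it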
# ABHD5-PLIN5 inh: ABHD5-PLIN5 interaction inhibitors, primary screen, cell lysate, split luciferase complementation, luminescence; Perilipin-5 (Homo sapiens) + 1-acylglycerol-3-phosphate O-acyltransferase ABHD5 (Homo …; Split G. princeps luciferase complementation, 4 h; inhibition, % at 4 µM; hit rate 0.78% among 360,000; AID 602281, 2012;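 active = inhibition above the mean inhibition across every tested compound plus 3 SD, cut at about 22% in these data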;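 note: 0% = DMSO only wells and the 100% control is not disclosed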
# LANA-H2A inh: blockers of LANA interaction with H2A/H2B – biochemical, FP readout, HTS, primary screen; Protein LANA1 (Human herpesvirus 8 type P (isolate GK18)), Q9QR71; cell-free LANA-H2A/H2B peptide, fluorescence polarization; inhibition, % (concentration not given with the values); hit rate 0.6% among 320,000; in the data active = inhibition mostly above about 10%, no sharp cut-off; inactive = mostly below about 6.7%
# PRMT1 FP inh: PRMT1 methyltransferase inhibitors, primary screen, biochemical, fluorescence polarization | hit rate 1.3% among 370,000 | Protein arginine N-methyltransferase 1 (Homo sapiens), Q99873 | recombinant PRMT1, activity-based probe fluorescence polarization | inhibition, % at 2.79 µM;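 active = inhibition above about 21% made by adding two undisclosed values, limit read from the data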
# rCAG RNA binder: binders of r(CAG) RNA repeats, primary screen, biochemical, fluorescence; r(CAG) RNA repeat, TO-PRO-1 dye displacement fluorescence; inhibition, % at 3 µM; hit rate 1.3% among 370,000; AID 651821, 2012;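 active = inhibition above the plate cutoff, the mean of all test compounds on that plate plus 3 SD, cut at about 35% in these data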;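 note: 0% = DMSO alone and 100% = 100 µM mitoxantrone as full dye displacement; higher means more dye released from RNA so lower well fluorescence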
# PRMT1 confirm: PRMT1 methyltransferase inhibitors, confirmation, biochemical, fluorescence polarization, triplicate; AID 687036, 2013; hit rate 42% among 3,300; inhibition, % at 2.79 µM; recombinant His-PRMT1, activity-based probe fluorescence polarization; shares compounds with PRMT1 FP inh;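 active = mean inhibition across replicates above the hit cutoff derived for the earlier primary screen, cut at about 22% in these data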
# Numbers without * were called inactive; ? = inconclusive; . = no result given. Sampled rows, rich in hits. Any-hit rate of the full collection: about 5.9%.
SMILES,Rtt109 HAT inh,ALR inh,ABHD5-PLIN5 inh,LANA-H2A inh,PRMT1 FP inh,rCAG RNA binder,PRMT1 confirm
O=C(COC(=O)CNC(=O)c1ccccc1)NCCc1ccccc1,0,2,-4,-1,-4,-2,.
COc1ccc(S[C@]2(C(=O)N3CCN(C(C)=O)CC3)CC(=O)N(C(=O)C3CC3)[C@@H]2c2ccc(OC)cc2)cc1,.,.,.,.,53*,5,44*
CCOC(=O)Cc1csc(NC(=O)c2sc3nc4cc(C)ccc4cc3c2N)n1,-8,5,0,-1,5,16,.
COc1ccc(-c2cc(C(=O)N=Nc3c(O)[nH]c4ccccc34)[nH]n2)cc1,.,.,.,.,-2,25,.
COc1cc(C2CC(=O)N3CN(c4ccccc4C)CSC3=C2C#N)cc(OC)c1OC (stereo not drawn),.,-16,.,4,38*,21,46*
O=C(NN1CCOCC1)c1cc(-c2cccs2)nc2ccccc12,12,7,-6,-4,-3,10,.
Cc1ccc(S(=O)(=O)n2nc(-c3ccco3)nc2SCc2ccccc2)cc1,-11,1,5,-3,25*,9,12
CCCOc1ccccc1NC(=O)/C=C/C(N)=O,2,6,4,-4,59*,0,36*
CCOC(=O)[C@]12CCCC=C1N(Cc1ccccc1)C(=O)[C@H](CC(=O)N1CCN(C(=O)c3ccco3)CC1)C2,.,.,8,.,-6,4,.
Cc1ccc(N=c2ssnc2Cl)cc1,-5,-7,9,1,70*,-2,89*
COc1ccc(OC)c(C2=CC(=O)C[C@H](c3ccc4c(c3)OCO4)C2)c1,3,-3,-5,-4,-3,-8,.
C=Cc1ccc2c(c1)N(C)C(=C)S2,3,18,-9,4,81*,6,61*
O=C(NCc1n[nH]c(=S)n1-c1ccccc1)c1ccco1,2,.,-4,0,3,-2,.
Cn1c(=O)c(=O)n(C)c2cc(N3CCOCC3)c(NS(=O)(=O)c3ccc([N+](=O)[O-])cc3)cc21,-2,-4,-8,-8,25*,6,15
COC(=O)c1sc(N2C(=O)C(O)=C(C(=O)c3ccc(C)o3)C2c2ccco2)nc1C (stereo not drawn),0,10,1,3,8,16,.
COc1ccc2[nH]cc(CCNC(=S)NC3CCCC3)c2c1,2,34,0,2,1,-4,.
COc1cccc(NC(=O)C2CC(=O)n3cnnc3S2)c1 (stereo not drawn),8,5,11,-2,79*,8,61*
O=S(c1ccccc1O)S(=O)c1ccccc1O (stereo not drawn),-21,.,-11,.,88*,72*,95*
CC(C)OC(=O)CSc1nnc(-c2ccc(C(C)(C)C)cc2)n1N,-26,.,-10,-3,53*,-7,60*
O=C(NC1CCCCN(Cc2cccc(C(F)(F)F)c2)C1=O)c1cccc([N+](=O)[O-])c1 (stereo not drawn),.,.,.,.,1,1,.
Nc1nc(SCC(=O)c2cc3ccccc3o2)n[nH]1,.,98*,-7,4,71*,17,13
Nc1c(C(=O)Nc2ccccc2)sc2nc3c(c(-c4ccco4)c12)CCC3,10,-5,5,-1,7,11,.
Cc1oc(=O)c(NC(=O)c2ccccc2)cc1C(=O)c1ccccc1,17,71,23*,0,56*,5,11
c1cc2c(cc1NC1CCCCCC1)OCO2,3,26,0,-1,35*,-2,32*
O=C1CSCN1c1cc(Cl)ccc1Cl,-14,42,0,5,0,3,.
SMILES,Rtt109 HAT inh,ALR inh,ABHD5-PLIN5 inh,LANA-H2A inh,PRMT1 FP inh,rCAG RNA binder,PRMT1 confirm
CCc1ccccc1N1CC23C=CC(O2)C(C(=O)OCC(C)C)C3C1=O (stereo not drawn),-5,-9,0,-2,0,0,.
COC(=O)[C@@]1(Cc2ccc(OC)cc2)[C@H]2c3cc(C(=O)N4CCCC4)n(Cc4ccc(C)o4)c3C[C@H]2CN1C(=O)c1ccccc1,.,.,.,.,39*,3,3
CCOC(=O)c1ccoc1CSCc1ccc(C(=O)OC)o1,17,99*,1,0,39*,11,45*
C[C@H](N)c1nnc(SCC(=O)c2ccc(Cl)cc2)o1,-5,.,4,.,-4,1,.
CCOc1cccc2cc(-c3csc(NC(=O)CCC(=O)N4CCC(C)CC4)n3)c(=O)oc12,10,0,-1,1,-1,1,.
CCOC(=O)CNC(=O)Cn1cnc2c(cnn2-c2ccc(C)cc2)c1=O,-16,-1,8,0,76*,-4,3
O=C1CC(N2CCC(O)(c3ccc(Br)cc3)CC2)C(=O)N1c1ccc(Cl)cc1 (stereo not drawn),-1,5,11,4,33*,-1,0
S=C1NC2(CCCCCC2)NN1c1ccccc1,.,.,.,.,3,4,.
CC(C)NC(=O)Cn1c(SCC(=O)c2ccc(F)cc2)nc2ccccc21,-1,12,3,2,62*,5,5
O=C(Nc1ccc(Cl)cc1)C1CCCN1S(=O)(=O)c1cccnc1 (stereo not drawn),.,.,.,.,0,4,.
O=C(O)C(=Cc1cccc([N+](=O)[O-])c1)c1ccccc1,.,.,7,.,-1,0,.
COc1cc2ccccc2cc1C(=O)Nc1sc2c(c1C(N)=O)CCN(C(C)C)C2,45,-10,20,-2,-2,6,.
Cc1cc[n+](-c2[nH]c(=O)sc2/C=N/NC([S-])=Nc2ccccc2)cc1,-1,63,2,3,67*,1,29*
COc1cc(OC)c(C2CC(=O)N3CN(C)CSC3=C2C#N)cc1OC (stereo not drawn),-3,-18,-20,0,42*,13,77*
CCOC(=O)[C@]12CCCC=C1N(Cc1ccccc1)C(=O)[C@H](CC(=O)NCc1ccccc1)C2,.,.,4,.,1,0,.
CN1/C(=C/C(=O)c2ccc(Cl)cc2)Sc2cc3c(cc21)OCO3,-8,.,0,7,33*,4,3
Cc1ccc(-c2cc(C(=O)N(C)CC(=O)Nc3ccccc3Br)c3ccccc3n2)o1,-470,.,16,-2,30*,5,39*
CCCOC(=O)c1ccc(NC(=O)CSC2=Nc3ccccc3C3CC=NN23)cc1 (stereo not drawn),19,97*,-6,5,35*,5,14
C[C@H]1CN([C@@H](C)CO)C(=O)c2c(c3ccccc3n2C)-c2ccccc2CO[C@H]1CN(C)C(=O)Nc1cccc(F)c1,.,.,.,.,1,9,.
